Drawing on PubChem BioAssay (EPA / NIEHS), this text covers AC50 and outcome for 37 molecules.

SMILES strings stand for the structures. Results filed as inconclusive are left out. The source made the active and inactive calls. How the source made its calls: active means hit-call score of the fitted dose curve at least 0.9, where 1 is the maximum; inconclusive means response in the unintended direction; inactive means score below 0.9.

Chain of Cellular tumor antigen p53 (Homo sapiens) (P04637 whole entry, looked up): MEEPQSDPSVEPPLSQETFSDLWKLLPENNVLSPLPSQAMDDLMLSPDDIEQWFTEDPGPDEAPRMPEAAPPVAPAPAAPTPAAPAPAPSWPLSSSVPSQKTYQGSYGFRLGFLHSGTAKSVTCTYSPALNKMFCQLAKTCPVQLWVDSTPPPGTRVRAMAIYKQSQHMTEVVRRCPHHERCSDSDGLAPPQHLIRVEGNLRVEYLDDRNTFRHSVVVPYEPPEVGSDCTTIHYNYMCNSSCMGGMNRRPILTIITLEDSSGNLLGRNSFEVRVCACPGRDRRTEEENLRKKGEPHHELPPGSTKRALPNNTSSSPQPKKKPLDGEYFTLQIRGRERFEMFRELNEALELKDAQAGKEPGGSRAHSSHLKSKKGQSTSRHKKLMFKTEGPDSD

In the first assay the target is Cellular tumor antigen p53 (Homo sapiens) (UniProt P04637). The assay can be described thus: TOX21_p53_BLA_p4_ratio: Tox21 HCT-116 p53 Agonism Beta-lactamase Assay, Ratio, Phase 4 (AID 2283601). The method, boiled down:
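HCT116 cells carrying an inducible beta-lactamase reporter were plated at 4000 cells/well, rested 5 h, then exposed to compounds in DMSO (217-fold dilution) for 16 h at 37C. CCF4-AM substrate was loaded 2 h at room temperature; 460/530 nm emission ratio scored gain-of-signal versus DMSO.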
As to `CCCCN1C(=O)[C@@H]([C@H](O)C2CCCCC2)NC(=O)C12CCN(Cc1ccc(Oc3ccc(C(=O)O)cc3)cc1)CC2`, the AC50 – broadly, the concentration at which the activity in the assay is half-maximal – was 57.9 µM (active).
`c1ccc(C(O[C@@H]2CCCN(CCc3ccc4c(c3)OCO4)C2)c2ccccc2)cc1`: the result was inactive.
On the same count and under the same terms, in the case of `Cn1c(=O)c2[nH]cnc2n(C)c1=O` it was “inactive”; in that of `O=C(O)c1cccc(C[C@@H]2COc3ccc(OCc4nc5cc(F)ccc5s4)cc3[C@@H]2O)c1`, “inactive”; in that of `CCCCCCCC/C=C\CCCCCCCC(=O)OC[C@@H](O)[C@H]1OC[C@H](O)[C@H]1O`, “inactive”.
On the same count and under the same terms, the entry for `O=S1(=O)CCCO1` is “inactive”.
On the same count and under the same terms, the entry for `C[C@]12C=CC(=O)C=C1CC[C@H]1[C@@H]3C[C@@H](O)[C@](O)(C(=O)CO)[C@@]3(C)C[C@H](O)[C@@]12F` is “inactive”; for `CCCCC(CC)C(=O)OCCOCCOCCOC(=O)C(CC)CCCC` (stereo not drawn) it is “inactive”; for `C=CN1CCCC1=O` it is “inactive”.
With `CC(=O)c1ccccc1`, the result was inactive.
On the same count and under the same terms, the entry for `OC(Cn1cncn1)(Cn1cncn1)c1ccc(F)cc1F` is “inactive”; for `CCCCOC(=O)c1ccccc1` it is “inactive”; for `c1ccc2cc3ccccc3cc2c1` it is “inactive”.
The same measure, in the same setting: the entry for `CCn1nc(C)c2c1C(=O)NCC(c1ccc(O)cc1)=N2` is “inactive”; for `CCc1cccc(CC)c1N` it is “inactive”.
In the case of `CCCCCCCCCCCCCCO`, the result was inactive.
Regarding `CCc1ccc(O)c(C(C)(C)C)c1`, the AC50 was 53.1 µM (active).
Take `O=C(O)c1ccc2c(c1)nc(C(=O)NC1CCN(C3CC3)CC1)n2Cc1cc(-c2ccc(Cl)s2)on1`: the result was inactive.
`NNC(=O)c1ccncc1`: the result was inactive.
On to `CCCCCCCCCC`, for which the outcome was inactive.
`NC(=O)NN=Cc1ccc([N+](=O)[O-])o1`: the result was inactive.
Turning to `c1ccc2ncccc2c1`, the outcome was inactive.
For `CCOC(N)=O`, the outcome was inactive.
Still for that read-out and setting: the entry for `CCCCCCCCCCCCCCCCOS(=O)(=O)O` is “inactive”; for `OCCOCCOCCO` it is “inactive”; for `O=C1CN(N=Cc2ccc([N+](=O)[O-])o2)C(=O)N1` it is “inactive”.

System in a further assay: not listed separately
The assay can be described thus: Tanguay_ZF_120hpf_MORT_legacy: (Legacy) Oregon State University Tanguay Lab 120 Hour Post-fertilization zebrafish Assay for Mortality (AID 2283633).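 On AC50: fitted as increase in binary mortality versus DMSO negative control.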 In a few lines: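 Single dechorionated Tropical 5D embryos were held with test chemical (0.64% DMSO final) from 6 to 120 hpf at 28C under foil. Deaths at 24 or 120 hpf were recorded as binary calls, analysed for increase over DMSO controls.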
For the molecule `CCCCN1C(=O)[C@@H]([C@H](O)C2CCCCC2)NC(=O)C12CCN(Cc1ccc(Oc3ccc(C(=O)O)cc3)cc1)CC2`, the call was inactive.
As for `OCC(CO)(CO)CO`, the molecule was called inactive.
Turning to `c1ccc(C(O[C@@H]2CCCN(CCc3ccc4c(c3)OCO4)C2)c2ccccc2)cc1`, the result was inactive.
Consider `Cn1c(=O)c2[nH]cnc2n(C)c1=O`, for which the molecule was classed as inactive.
For the molecule `CC(C)c1nnc2ccc(-c3ocnc3-c3cc(F)ccc3F)cn12`, the outcome was inactive.
For `O=C(O)c1cccc(C[C@@H]2COc3ccc(OCc4nc5cc(F)ccc5s4)cc3[C@@H]2O)c1`, the AC50 was 26 µM (active).
Consider `CCCCCCCC/C=C\CCCCCCCC(=O)OC[C@@H](O)[C@H]1OC[C@H](O)[C@H]1O`, for which the call was inactive.
On the same count and under the same terms, in the case of `O=S1(=O)CCCO1` it was “inactive”; in that of `C[C@]12C=CC(=O)C=C1CC[C@H]1[C@@H]3C[C@@H](O)[C@](O)(C(=O)CO)[C@@]3(C)C[C@H](O)[C@@]12F`, “inactive”; in that of `CCCCC(CC)C(=O)OCCOCCOCCOC(=O)C(CC)CCCC` (stereo not drawn), “inactive”.
On the same count and under the same terms, the entry for `C=CN1CCCC1=O` is “inactive”.
Turning to `CC(=O)c1ccccc1`, the outcome was inactive.
Still for that read-out and setting: the entry for `OC(Cn1cncn1)(Cn1cncn1)c1ccc(F)cc1F` is “inactive”; for `CCCCOC(=O)c1ccccc1` it is “inactive”; for `c1ccc2cc3ccccc3cc2c1` it is “inactive”.
Turning to `CCCCCCCCN(C)C`, the result was inactive.
With `CCn1nc(C)c2c1C(=O)NCC(c1ccc(O)cc1)=N2`, the molecule was called inactive.
Same read-out and setting: in the case of `CCc1cccc(CC)c1N` it was “inactive”.
On the same count and under the same terms, the entry for `CCN(CC)C(=S)SSC(=S)N(CC)CC` is “inactive”; for `CCCCCCCCCCCCCCO` it is “inactive”; for `CCCc1ccccc1` it is “inactive”.
Regarding `CCc1ccc(O)c(C(C)(C)C)c1`, the outcome was inactive.
Same read-out and setting: the entry for `O=C(O)c1ccc2c(c1)nc(C(=O)NC1CCN(C3CC3)CC1)n2Cc1cc(-c2ccc(Cl)s2)on1` is “inactive”; for `NNC(=O)c1ccncc1` it is “inactive”; for `C=CCc1cc(S(=O)(=O)c2ccc(O)c(CC=C)c2)ccc1O` it is “inactive”.
The same measure, in the same setting: the entry for `CCCCCCCCCC` is “inactive”; for `NC(=O)NN=Cc1ccc([N+](=O)[O-])o1` it is “inactive”; for `CC1(C)C(=O)N(Cl)C(=O)N1Cl` it is “inactive”.
Still for that read-out and setting: in the case of `CCCCCCOC(=O)CC(CC(=O)OCCCCCC)(OC(=O)CCC)C(=O)OCCCCCC` it was “inactive”.
As for `CCCCCCCC1CCC(=O)O1` (stereo not drawn), the molecule was called inactive.
Same read-out and setting: in the case of `c1ccc2ncccc2c1` it was “inactive”.
The same measure, in the same setting: in the case of `CCOC(N)=O` it was “inactive”; in that of `Cn1cc[nH]c1=S`, “inactive”.
Turning to `CCCCCCCCCCCCCCCCOS(=O)(=O)O`, the result was inactive.
Take `OCCOCCOCCO`: the molecule was classed as inactive.
On the same count and under the same terms, in the case of `OC(CCl)CCl` it was “inactive”; in that of `O=C1CN(N=Cc2ccc([N+](=O)[O-])o2)C(=O)N1`, “inactive”.
